Assay outcomes deposited in PubChem by National Center for Advancing Translational Sciences (NCATS).
The list is not random: actives were taken first. Their share in the collection is about 8.8%.
KB-3-1 tox = KB-3-1 parental cell cytotoxicity; KB-3-1 viability, CellTiter-Glo ATP luminescence, 72 h; Potency, µM (doses to about 46.1 µM), hits mostly cytotoxic; actives 1.4% (n = 400,000); AID 1347075; also: nearly all actives have a fitted effect of over 60% in size
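Parental KB-3-1 adenocarcinoma cells in phenol-red-free DMEM with 10% FBS were pin-treated with compounds at several concentrations, incubated 72 h at 37 °C, and viability read by CellTiter-Glo luminescence; concentration-effect curves were fitted after normalization.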
KB-V1 cytotox = kills drug-selected multidrug resistant KB-V1 cells; Potency, µM (highest dose often 46.1 µM), most hits filed as cytotoxic; KB-V1 MDR cells viability, CellTiter-Glo, 72 h; actives 3.4% (n = 400,000); also: nearly all actives have a fitted effect of over 60% in size
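KB-V1, DMEM (no phenol red) + 10% FBS; cpd pin-transferred, titration series; 72 h, 37 degrees C; CellTiter-Glo, luminescence. Data normalized, curve-fit.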
HT1080NT lethal = kills 2HG-producing HT-1080-NT fibrosarcoma cells | HT-1080-NT fibrosarcoma viability, CellTiter-Glo ATP luminescence, 48 h | Potency, µM (series often up to 46.1 µM), usual class: cytotoxic | actives 1.6% (n = 360,000) | AID 686970;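 also: NT is the 2HG producing partner of a matched IDH1 knockdown line; nearly all actives have a fitted effect of over 55% in size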
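Viability of the 2HG-overproducing fibrosarcoma line after 48 hours of compound exposure at 37 degrees C was determined by luminescence with CellTiter-Glo, and concentration-effect curves were then fitted and categorized.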
HT1080 IDH1KD tx = HT-1080 IDH1 knockdown cell toxicity (counter line). actives 2% (n = 360,000). Potency, µM (doses to about 46.1 µM), actives largely listed as cytotoxic. HT-1080 IDH1 knockdown viability, ATP luminescence, 48 h
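In this qHTS, HT-1080 cells depleted of IDH1 are exposed for 48 h at 37 °C to compound titrations. Toxicity is scored from CellTiter-Glo luminescence, with DMSO as full viability and medium alone as none.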
IL1B secr inh = inflammasome signaling inhibition, IL-1 beta readout; THP-1 LPS/ATP IL-1B secretion, AlphaLISA, 16 h; hits give low values; activity change, % at 57.5 µM; actives 4.7% (n = 360,000); AID 743279; in the data active = activity change below about -50%; inconclusive = mostly about -30% to -49%
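Secreted IL-1B measured by AlphaLISA bead assay after 16 h compound exposure of THP-1 cells; compounds (final up to 57.5 uM) added 1 h before LPS (250 ng/mL) and ATP (1.25 mM) stimulation; lower signal means less secretion.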
Each line names hits and unclear results; the compound was inactive in the other large screens. Unless noted, calls follow the shape of the dose curve; as a rule, active = well fitted curve in the direction sought with a large enough effect; inconclusive = small, poorly fitted or top-dose-only effect, or another doubt; inactive = no such curve, though single readings can be large; an effect the other way counts as inactive or inconclusive.

CC1=NN(c2ccc(C)cc2)C(=O)/C1=C\C=C\c1ccccc1	KB-V1 cytotox inconclusive, IL1B secr inh -180
Cc1ccccc1CN(C)C(=O)c1ccc2ccccc2n1	none
Cc1csc2ncc(C(=O)N3c4ccccc4CC3C)c(=O)n12 (stereo not given)	none
CCC(C(=O)NC1CCCC1)N(Cc1cccs1)C(=O)Cn1nnc(-c2ccc(OC)c(OC)c2)n1 (stereo not given)	IL1B secr inh inconclusive
C/C(=N\Nc1nc2ccccc2[nH]1)c1ccc2c(c1)OCCO2	KB-3-1 tox inconclusive, KB-V1 cytotox inconclusive, HT1080 IDH1KD tx inconclusive, IL1B secr inh -54
CC(C)n1c(=O)[nH][nH]c1=S	none (no result: IL1B secr inh)
CCCCn1c(=O)[nH]c(=O)c2c1nc(CN1C(=O)c3ccccc3S1(=O)=O)n2CCC	none
N#C/C(=C\c1ccc(OCCN2CCOCC2)cc1)C(=O)Nc1ccc(S(N)(=O)=O)cc1	none
COc1ccc(Cl)cc1NC(=O)c1nnn(CC(=O)Nc2ccc3c(c2)OCO3)c1N	KB-V1 cytotox inconclusive
FC(F)(F)c1nc2nc(Cl)c(Cl)nc2n1CCCN1CCOCC1	none
COc1ccccc1N(C)S(=O)(=O)c1ccc(C(=O)OCC(=O)c2c[nH]c3ccccc23)cc1	none
O=C(NCc1ccco1)c1cccnc1Cl	none
COC(=O)c1cc2occc2n1CC(=O)Nc1ccc(C(C)C)cc1	none (no result: HT1080NT lethal, HT1080 IDH1KD tx, IL1B secr inh)
COc1cc(C(=O)c2cocc2C(=O)c2ccc3c(c2)OCO3)cc(OC)c1OC	KB-3-1 tox inconclusive, KB-V1 cytotox 1.2µM, HT1080NT lethal 1.3µM, HT1080 IDH1KD tx 1.6µM
O=C(CCN1CCOCC1)N1CCCC(Nc2cccc(F)c2)C1 (stereo not given)	none
CC(=O)N1CCN(C2c3cccc4cccc(c34)C2NS(=O)(=O)c2ccccc2)CC1 (stereo not given)	none
CCN(CC)c1ccc(S(=O)(=O)N2CCCCC2)cc1NC(=O)CSCc1c(C)noc1C	KB-3-1 tox 23µM, IL1B secr inh inconclusive
CCN1CCN(CCCNC(=O)c2cc3cc4ccc(OC)cc4nc3o2)CC1	KB-V1 cytotox inconclusive, IL1B secr inh -85
CCCCCCCC[n+]1c(C)n(-c2ccccc2)c2ccc(NC(C)=O)cc21	KB-3-1 tox 4.6µM, IL1B secr inh -103
CCn1cc(C=C2C(=O)c3ccccc3C2=O)c2ccccc21	none
Cc1onc(-c2ccccc2)c1C(=O)Nc1cccc(S(=O)(=O)N2CCCCC2)c1	KB-V1 cytotox inconclusive
Cc1onc(C(=O)N2CCC(Cc3ccccc3)CC2)c1[N+](=O)[O-]	HT1080NT lethal 5.8µM, HT1080 IDH1KD tx 10µM
CCc1nc2ccc(C(=O)NCCCN3CCCC3=O)cn2c1N(C)Cc1ccc(OC)cc1	none
Cc1cc(C)cc(OCC(=O)Nc2ccccc2N2CCCCC2)c1	none
Cc1c(C(=O)N2CCN(C/C=C/c3ccccc3)CC2)oc2c(F)cccc12	KB-V1 cytotox 16µM
CN(C)CCC(O)(c1ccccc1)c1ccccc1	none
CC(=O)NC1=NN(C(C)=O)C(C)(c2ccco2)S1 (stereo not given)	KB-3-1 tox inconclusive, KB-V1 cytotox inconclusive, HT1080NT lethal inconclusive, HT1080 IDH1KD tx 23µM
Cc1cccc(N2CCN(C(=O)CSCc3c(C)noc3C)CC2)c1C	KB-3-1 tox 3.7µM, KB-V1 cytotox 1.8µM, HT1080 IDH1KD tx inconclusive
COc1ccc(C(C(=O)NC(C)(C)C)N(CCc2ccccc2)C(=O)CCC(=O)Nc2cc(C)on2)cc1 (stereo not given)	KB-V1 cytotox inconclusive, IL1B secr inh -57.2
Cc1cc2c(c(=O)o1)C(c1cccs1)C(C#N)=C(N)O2 (stereo not given)	IL1B secr inh -63.1
CC(C)CCOP(=O)(c1ccc(N(C)C)cc1)C(Nc1ccccc1)c1ccc(N(C)C)cc1 (stereo not given)	IL1B secr inh inconclusive
C(=C\c1nc2ccccc2[nH]1)/c1ccccc1	KB-3-1 tox 18µM, HT1080NT lethal 18µM, HT1080 IDH1KD tx 18µM
COc1ccc(C(=O)NCc2c(C)nn(Cc3ccccc3)c2C)cc1S(=O)(=O)N1CCOCC1	KB-3-1 tox 6.51µM, HT1080NT lethal inconclusive, HT1080 IDH1KD tx inconclusive
Cc1c(C(=O)N2CCc3ccccc3C2)oc2ccccc12	none
CC(=O)OC[C@@H]1CN(Cc2ccccc2)C[C@H](n2cnc3c(N4CCN(c5ccccc5)CC4)ncnc32)O1	none
CCN1c2ccccc2-c2nc(SCC(=O)Nc3c(C)cc(C)cc3C)ncc2S1(=O)=O	KB-3-1 tox 10µM, KB-V1 cytotox 4.6µM (no result: HT1080NT lethal, HT1080 IDH1KD tx, IL1B secr inh)
O=C(C[C@H]1C/C=C\C[C@H](NC(=O)OCC2c3ccccc3-c3ccccc32)C(=O)O[C@H](c2ccccc2)CNC1=O)N[C@H](CO)Cc1ccccc1	KB-3-1 tox inconclusive, HT1080NT lethal 12µM, HT1080 IDH1KD tx 15µM
Cc1ccc(Nc2nnc(SCC(=O)NC3CCCc4ccccc43)s2)cc1 (stereo not given)	none
CCN1CCN(Cc2ccc(C(=O)Nc3ccc(C)c(NCc4cnc(NC(=O)OC)cn4)c3)cc2C(F)(F)F)CC1	none
COc1ccc2oc(C(=O)OCc3c(C)noc3C)c(C)c2c1	KB-V1 cytotox inconclusive, IL1B secr inh -107
Cc1nc(NC(=O)CN(C)S(=O)(=O)c2ccc(Br)cc2)sc1C	KB-V1 cytotox 18µM
Cc1ccc(/C=N/N2C(=S)SC(C)(C)C2N(O)C(=O)Nc2ccc([N+](=O)[O-])cc2)cc1 (stereo not given)	KB-V1 cytotox inconclusive, IL1B secr inh -70.5
O=C(N/N=C/c1ccc(Cl)cc1)c1n[nH]c2c1CCCC2	KB-3-1 tox 4.6µM, KB-V1 cytotox 1.3µM, HT1080NT lethal 0.41µM, HT1080 IDH1KD tx 0.52µM
CC(=O)C1=C(C)NC(SCC(=O)c2ccc(Cl)cc2)=C(C#N)C1c1ccco1 (stereo not given)	KB-V1 cytotox 21µM, HT1080NT lethal inconclusive, HT1080 IDH1KD tx inconclusive, IL1B secr inh -62
NC1=NC(=O)/C(=C\c2cc([N+](=O)[O-])ccc2Cl)S1	none
CC1CC(C)(C)OC(c2ccc(C(C)C)cc2)O1 (stereo not given)	none (no result: KB-3-1 tox, KB-V1 cytotox)
O=C(Nc1ccc2ccccc2c1)Nc1nnc(-c2ccc(Cl)cc2Cl)s1	none (no result: HT1080NT lethal, HT1080 IDH1KD tx, IL1B secr inh)
O=C(Cc1ccc(N2CCNC2=O)cc1)N1CCCC(Nc2cccc(F)c2)C1 (stereo not given)	KB-3-1 tox 4.1µM, KB-V1 cytotox inconclusive, HT1080NT lethal inconclusive, HT1080 IDH1KD tx 5.8µM
CCc1ccc(S(=O)(=O)/N=C2\C=C(NS(=O)(=O)c3ccccc3)C(=O)c3ccccc32)cc1	none
COc1ccccc1N1CCN(C(c2cccs2)C(C)NC(=O)c2cccs2)CC1 (stereo not given)	KB-V1 cytotox 4.1µM
Brc1ccc2nc(N3CCN(c4ccccc4)CC3)sc2c1	HT1080NT lethal inconclusive, IL1B secr inh -74
COc1ccccc1N(C)S(=O)(=O)c1ccc(C(=O)N(C)Cc2cccc(F)c2)cc1	none
CCOc1ccc(N(C(=O)/C=C/C(=O)Nc2cc(C)on2)C(C(=O)NC2CCCC2)c2ccccc2C)cc1 (stereo not given)	KB-3-1 tox 9.2µM, KB-V1 cytotox inconclusive
O=C(N=Nc1c(O)n(Cc2ccccc2)c2ccccc12)c1cc2ccccc2cc1O	KB-3-1 tox inconclusive, KB-V1 cytotox inconclusive
Cc1cc(NC(=O)COn2nnc3ccc(S(C)(=O)=O)cc32)ccc1Br	none
COc1ccccc1NC(=O)CN(Cc1ccco1)C(=O)c1ccc(-n2nc(C)cc2C)cc1	KB-V1 cytotox 2.06µM
